Assay outcomes (PubChem)
CHT block – inhibits the human high affinity choline transporter; Q9GZV3; CHT-expressing cells, membrane potential dye, choline response; hits give low values; AID 488975; B-score at 10 µM; 0.86% of 310,000 active;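 active means B-score over 3 SD under the library average, and starting fluorescence ratio not unusually high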;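 further: choline stimulus applied at its EC90 after an EC20 pre-addition; B-score computed on integrated fluorescence ratio after choline addition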
PHOSPHO1 block – blocks human PHOSPHO1 phosphatase activity. recombinant PHOSPHO1, absorbance phosphatase assay. 1.1% of 290,000 active. Q8TCT1. AID 1565. inhibition, % at 13.3 µM; in the data active means inhibition above about 60%
HDAC3 inh – blocks human histone deacetylase 3; 0.15% of 320,000 active; inhibition, % at 8.3 µM; recombinant HDAC3, fluorogenic peptide/trypsin coupled, fluorescence; in the data active means inhibition above about 26%, passing the limit was not always enough
Target sequence (O15379 whole entry, looked up): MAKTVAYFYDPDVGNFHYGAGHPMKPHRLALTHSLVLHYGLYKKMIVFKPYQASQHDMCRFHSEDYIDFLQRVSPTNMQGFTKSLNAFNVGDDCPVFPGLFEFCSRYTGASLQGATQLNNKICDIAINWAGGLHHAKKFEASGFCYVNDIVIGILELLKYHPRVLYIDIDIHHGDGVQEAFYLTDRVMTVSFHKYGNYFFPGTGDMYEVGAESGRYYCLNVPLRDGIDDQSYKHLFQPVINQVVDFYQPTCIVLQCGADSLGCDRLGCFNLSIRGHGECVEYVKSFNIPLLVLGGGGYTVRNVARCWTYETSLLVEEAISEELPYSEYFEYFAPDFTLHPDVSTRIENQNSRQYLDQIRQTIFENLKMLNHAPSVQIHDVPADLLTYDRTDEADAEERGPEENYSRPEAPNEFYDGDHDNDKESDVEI
ANO1 block – inhibitors of mouse TMEM16A calcium-activated chloride channel | HEK293 TMEM16A/YFP iodide influx fluorescence, ionomycin | normalized B-score (activity score, 25-100; higher = stronger inhibition) at 10 µM | 1.2% of 310,000 active;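 active means ratio plate-corrected score three or more library SD toward inhibition, starting fluorescence score within five deviations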;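 further: score derived from kinetic fluorescence span divided by baseline fluorescence per well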
TMEM16A act – activators or potentiators of mouse TMEM16A chloride channel; HEK293 TMEM16A/YFP-H148Q/I152L, iodide quench fluorescence; hits give low values; B-score at 10 µM; 0.3% of 340,000 active;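 active means fluorescence-ratio B-score plate-corrected deviation score at least 3 library SD below zero, with starting fluorescence score within 5 deviations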;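 further: channel opened by trigger with iodide after compound preincubation; score built on the fluorescence ratio of max minus min over baseline; more negative score means more quench and so TMEM16A activation or potentiation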
CHT PAM – human CHT allosteric activation; 0.49% of 310,000 active; CHT-expressing cells, membrane potential dye, choline EC20; hits give high values; LV-AA mutant CHT in HEK293 cells; Q9GZV3; B-score at 10 µM;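 active means initial fluorescence not abnormally high and integrated response B-score, plate-corrected, over 3 SD above library mean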
TMEM16A reconf – reconfirmed blocker of mouse TMEM16A calcium-activated chloride channel. shares compounds with ANO1 block. HEK293 TMEM16A/YFP-H148Q, iodide quench fluorescence; ionomycin added to raise cell calcium. inhibition, % at 10 µM. 39% of 2,300 active;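 active means mean duplicate percent inhibition, scaled so buffer wells are 0 and the reference blocker 100, over three buffer SD above buffer mean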
TMEM16A Ca cntr – alters calcium mobilization in TMEM16A HEK293 cells, counter-screen. shares compounds with ANO1 block. TMEM16A/YFP HEK293, Fluo4 calcium mobilization. calcium response (% of ionomycin), % at 10 µM. 2% of 2,300 active. AID 652231;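 active means duplicate-averaged calcium signal over 20% of the ionomycin maximum, relative to buffer baseline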;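 further: each well's signal is peak minus trough fluorescence divided by its pre-addition baseline; 0% = buffer wells and 100% = ionomycin wells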
Parental YFP cnt – counter-screen for TMEM16A inhibitors: effect in parental YFP-HEK293 cells; YFP ratio F(max-min)/F0 at 10 µM; 2,300 tested, under 10 active; iodide YFP quench, ionomycin; shares compounds with ANO1 block;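 active means yellow fluorescent protein signal ratio exceeding the buffer control mean by over 5 SD of those controls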;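 further: ratio is mean of duplicate wells from kinetic YFP trace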
ClC-1 inh – rat ClC-1 inhibition, TMEM16A specificity screen | shares compounds with ANO1 block | ratio percent, % at 10 µM | 2,300 tested, under 10 active | CHO ClC-1-YFP, iodide influx fluorescence quench; iodide control reads 0, buffer control 100 | AID 652236;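 active means duplicate-mean ratio percent above the mean of iodide-only control wells, which defines zero, plus 5 of their SD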;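 further: higher percent means stronger block of ClC-1 iodide influx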
Active calls of the source: *; i = inactive; ? = inconclusive; . = no result shown. Most compounds without a hit are left out; they make up all but 3.2% or so of the library.

SMILES	CHT block	PHOSPHO1 block	HDAC3 inh	ANO1 block	TMEM16A act	CHT PAM	TMEM16A reconf	TMEM16A Ca cntr	Parental YFP cnt	ClC-1 inh
CCCn1nnnc1NCc1ccccc1OCc1ccc(F)cc1	i	0	-5	i	i	i	i	i	-1.1	-7
Cc1ccc(S(=O)(=O)CCC(=O)OCC(=O)c2c(N)n(CC(C)C)c(=O)n(C)c2=O)cc1	i	17	-5	i	i	i	.	.	.	.
CC(C)(CNC(=O)c1ccc([N+](=O)[O-])c(Cl)c1)CNC(=O)c1ccc([N+](=O)[O-])c(Cl)c1	i	28	17	100*	i	i	i	i	-0.82	-16
O=[N+]([O-])c1ccc(N2N=C(c3ccco3)CC2c2ccccc2)cc1 (centres undefined)	i	27	-4	i	i	i	27%*	i	-0.81	8
CCC1c2ccc(C)n2CCN1C(=O)Nc1cc(Cl)ccc1OC (centres undefined)	i	-6	0	i	i	i	16%*	i	-0.98	-10
Cc1noc(C)c1COc1cccc(C(=O)NCCc2c[nH]c3ccccc23)c1	i	5	3	25*	i	i	i	i	-1.1	-3
CCC(C)NC(=O)CCn1c(-c2ccccc2)cc(C(C)=O)c1C (centres undefined)	i	0	-10	i	i	i	.	.	.	.
CC1CCN(C(=O)C(NS(=O)(=O)c2cccc3nsnc23)c2ccccc2)CC1 (centres undefined)	i	34	6	i	i	i	i	i	-1.4	-18
O=C(Nc1ccc(Nc2ccccc2)cc1)c1ccccc1F	i	14	1	i	i	i	.	.	.	.
CC1(C)CC(=O)C(CCC(=O)c2ccccc2)C(C)(C)N1 (centres undefined)	i	-20	-14	25*	i	i	i	i	-1.1	-14
Cc1cc(C)c(C(=O)OCc2csc(CC(=O)Nc3ccccc3C)n2)c(C)c1	i	.	7	25*	i	i	i	i	-1.1	-13
C=CCCCCCCCCc1nc(SCC(=O)O)n[nH]1	i	-8	3	i	i	i	.	.	.	.
O=C(Cc1coc2ccc3ccccc3c12)NCc1ccccc1	i	-11	3	100*	i	i	i	i	-0.99	-6
O=CN(Cc1ccccc1)c1cc([N+](=O)[O-])ccc1OCc1ccccc1	.	.	.	.	i	.	.	.	.	.
O=S(=O)(NC1CCCCC1Nc1ccc(Cl)cc1)c1ccccc1 (centres undefined)	i	-11	-2	25*	i	i	i	i	-1.1	-10
Cc1ccc(S(=O)(=O)N2[C@@H](c3ccccc3F)C(C(=O)O)=CC[C@H]2c2cccc(C)c2)cc1	i	.	0	i	i	i	.	.	.	.
CCCOc1ccc(NC(=O)C2CC(=O)N3CCCN=C3S2)cc1 (centres undefined)	i	4	-2	25*	i	i	i	i	-1.1	-16
O=C1[C@@H]2C(c3ccccc3Cl)=NO[C@@H]2C(=O)N1Cc1ccccc1	i	14	3	i	i	i	.	.	.	.
CCc1ccc(CCC(=O)Nc2ccc(C(C)=O)cc2)o1	i	-14	-3	i	i	i	.	.	.	.
Cc1ccc(S(=O)(=O)N/N=C/c2c[nH]c3ccccc23)cc1	i	9	?	25*	i	i	28%*	i	-0.9	-32
COc1ccc2[nH]cc(/C=N/NS(=O)(=O)c3ccc(C)cc3)c2c1	i	41	.	25*	i	i	28%*	i	-0.94	-16
CC(C)(C)c1ccc(C(=O)Nc2cccc3ncccc23)cc1	i	40	3	i	i	i	30%*	i	-1.4	-14
CCc1ccccc1N(CC)C(=O)CCc1nc(-c2ccc(C)cc2)no1	i	23	?	100*	i	i	30%*	i	-0.88	-12
COc1ccc(CNC(=O)C2CCN(C(=O)c3csc(Nc4ccc(C)cc4)n3)CC2)cc1	i	40	-3	i	i	i	.	.	.	.
NS(=O)(=O)c1cc2c(cc1Cl)NC(Cc1ccccc1)NS2(=O)=O (centres undefined)	i	8	1	i	i	i	i	i	-0.92	-10
SMILES	CHT block	PHOSPHO1 block	HDAC3 inh	ANO1 block	TMEM16A act	CHT PAM	TMEM16A reconf	TMEM16A Ca cntr	Parental YFP cnt	ClC-1 inh
COC(=O)c1scc(C#N)c1N/N=C(\C#N)S(=O)(=O)c1ccc(Cl)cc1	i	37	-1	25*	i	i	i	i	-1	-24
COCC(=O)Nc1ccc(C)c(Cl)c1	i	24	.	100*	i	i	i	i	-1	-4
O=C(NC1CCCCC1)C1CCCN1S(=O)(=O)c1cccc2nsnc12 (centres undefined)	i	28	-2	100*	i	i	i	i	-1.1	-6
CCSc1nnc(NC(=O)CSc2nccn2-c2cccc(C)c2C)s1	i	47	-2	25*	.	i	i	i	-0.98	-12
CCN(N=O)c1ccc(C=C2C=Cc3ccccc32)cc1	.	.	.	.	i	.	.	.	.	.
O=C(Nc1ccc2c(c1)C(=O)N(CC1CCCO1)C2=O)c1cccc(Br)c1 (centres undefined)	i	11	-11	100*	i	i	24%*	i	-0.99	-8
O=C1/C(=C/c2ccco2)CCc2ccccc21	i	-2	2	i	i	i	.	.	.	.
CCSc1nnc(NC(=O)NC(CC)(C(F)(F)F)C(F)(F)F)s1	i	19	17	100*	i	i	16%*	i	-1	-18
Cc1cc2c(=O)oc(-c3ccccc3Br)nc2s1	.	24	.	.	i	.	.	.	.	.
O=C(CN1C(=O)NC2(CCCCCC2)C1=O)N1CCN(S(=O)(=O)c2ccccc2)CC1	i	17	0	i	i	i	.	.	.	.
Cc1nc2sc3c(c2c(=O)[nH]1)CCC3	i	20	4	i	i	i	.	.	.	.
